# Test results published in PMC7862700, “An all-to-all approach to the identification of sequence-specific readers for epigenetic DNA modifications on cytosine”.
# Experiments:
# Experiment in all cases: DAPPL (digital affinity profiling via proximity ligation, sequencing); 10 mM Tris-HCl pH 7.5, 50 mM NaCl, 1 mM DTT, 4% glycerol, room temperature, 30 min; GST-TFs on glutathione beads, 16-mer random dsDNA library, 0.1% formaldehyde crosslink after washing; high values mean tight binding
# Details in all cases: protein: recombinant; tags: N-terminal GST; dsDNA, one strand shown
# ELK1 = biological target: T1, ELK1 (Homo sapiens, UniProt P19419 1-428)
# T1 sequence: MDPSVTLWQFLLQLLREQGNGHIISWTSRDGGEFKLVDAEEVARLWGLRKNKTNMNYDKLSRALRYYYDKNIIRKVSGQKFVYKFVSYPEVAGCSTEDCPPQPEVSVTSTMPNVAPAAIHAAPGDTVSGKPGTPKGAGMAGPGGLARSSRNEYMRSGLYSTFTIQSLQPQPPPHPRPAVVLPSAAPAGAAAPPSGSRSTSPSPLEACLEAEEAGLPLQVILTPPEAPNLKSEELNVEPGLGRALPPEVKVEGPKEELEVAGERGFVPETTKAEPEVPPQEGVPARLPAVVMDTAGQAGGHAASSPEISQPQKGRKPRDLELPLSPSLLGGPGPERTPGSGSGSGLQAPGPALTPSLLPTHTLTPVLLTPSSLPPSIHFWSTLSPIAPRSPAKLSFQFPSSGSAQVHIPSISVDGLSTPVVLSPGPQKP
# Method in brief: (§1)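 A tag-only sample was pooled with DNA-barcoded human transcription factors that had been expressed in yeast as GST fusions and captured on glutathione beads. The pools were incubated for 30 min at room temperature with 200 nmole of a random double-stranded 16-mer DNA library in Tris/NaCl/DTT/glycerol buffer, then washed, crosslinked with 0.1% formaldehyde, proximity-ligated (BsaI/T4 ligase, 1 h, 37 °C), PCR-amplified and sequenced on an Illumina NextSeq500. Binding signal is each hexamer's read frequency for a factor divided by its frequency for the tag-only sample.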
# GABPA = biological target: T2, GABPA (Homo sapiens, UniProt Q06546 1-454)
# T2 sequence: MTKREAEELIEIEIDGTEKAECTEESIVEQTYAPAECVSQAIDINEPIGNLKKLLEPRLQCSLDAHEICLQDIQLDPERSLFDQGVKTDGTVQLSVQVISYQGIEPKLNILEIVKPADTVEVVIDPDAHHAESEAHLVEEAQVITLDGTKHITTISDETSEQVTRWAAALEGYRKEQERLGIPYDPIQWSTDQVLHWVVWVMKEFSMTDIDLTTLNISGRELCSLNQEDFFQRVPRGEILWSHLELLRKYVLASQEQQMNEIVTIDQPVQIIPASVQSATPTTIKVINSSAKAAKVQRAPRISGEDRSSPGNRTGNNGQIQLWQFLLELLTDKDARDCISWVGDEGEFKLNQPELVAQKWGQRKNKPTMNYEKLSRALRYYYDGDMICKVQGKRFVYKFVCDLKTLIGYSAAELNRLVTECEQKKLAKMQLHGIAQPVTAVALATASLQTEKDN
# Method in brief: as §1
# ERG = biological target: T3, ERG (Homo sapiens, UniProt P11308 1-479)
# T3 sequence: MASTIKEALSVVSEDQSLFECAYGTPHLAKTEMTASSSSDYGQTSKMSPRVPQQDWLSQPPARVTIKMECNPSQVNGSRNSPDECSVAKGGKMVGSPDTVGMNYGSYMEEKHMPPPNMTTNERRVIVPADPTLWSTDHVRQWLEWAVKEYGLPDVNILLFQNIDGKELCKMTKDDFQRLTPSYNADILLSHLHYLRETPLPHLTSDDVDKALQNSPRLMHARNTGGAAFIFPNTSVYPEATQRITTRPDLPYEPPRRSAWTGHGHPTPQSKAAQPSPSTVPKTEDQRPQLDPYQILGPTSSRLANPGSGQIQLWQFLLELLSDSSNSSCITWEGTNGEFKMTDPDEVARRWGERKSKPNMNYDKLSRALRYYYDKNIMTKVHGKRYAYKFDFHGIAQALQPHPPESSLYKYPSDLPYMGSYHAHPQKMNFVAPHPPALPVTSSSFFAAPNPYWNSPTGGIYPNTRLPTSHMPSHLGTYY
# Method in brief: as §1
# EHF = biological target: T4, EHF (Homo sapiens, UniProt Q9NZC4 1-300)
# T4 sequence: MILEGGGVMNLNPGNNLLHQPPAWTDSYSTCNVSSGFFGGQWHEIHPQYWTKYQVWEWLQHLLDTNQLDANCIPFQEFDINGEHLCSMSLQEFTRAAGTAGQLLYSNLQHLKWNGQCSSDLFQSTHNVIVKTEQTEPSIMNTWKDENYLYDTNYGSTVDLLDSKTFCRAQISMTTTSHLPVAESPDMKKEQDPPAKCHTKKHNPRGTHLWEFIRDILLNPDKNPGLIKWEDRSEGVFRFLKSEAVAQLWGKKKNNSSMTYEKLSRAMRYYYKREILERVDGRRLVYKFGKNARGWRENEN
# Method in brief: as §1
# FEV = biological target: T5, FEV (Homo sapiens, UniProt Q99581 1-238)
# T5 sequence: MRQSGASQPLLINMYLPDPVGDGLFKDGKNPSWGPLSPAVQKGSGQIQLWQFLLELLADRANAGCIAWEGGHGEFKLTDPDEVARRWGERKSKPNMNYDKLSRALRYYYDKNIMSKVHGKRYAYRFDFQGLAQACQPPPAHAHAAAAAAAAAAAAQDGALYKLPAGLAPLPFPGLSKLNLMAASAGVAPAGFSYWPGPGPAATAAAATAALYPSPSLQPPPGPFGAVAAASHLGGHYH
# Method in brief: as §1
# ETV5 = ETV5 (Homo sapiens, UniProt P41161 1-510)
# Sequence of ETV5 (P41161 whole entry): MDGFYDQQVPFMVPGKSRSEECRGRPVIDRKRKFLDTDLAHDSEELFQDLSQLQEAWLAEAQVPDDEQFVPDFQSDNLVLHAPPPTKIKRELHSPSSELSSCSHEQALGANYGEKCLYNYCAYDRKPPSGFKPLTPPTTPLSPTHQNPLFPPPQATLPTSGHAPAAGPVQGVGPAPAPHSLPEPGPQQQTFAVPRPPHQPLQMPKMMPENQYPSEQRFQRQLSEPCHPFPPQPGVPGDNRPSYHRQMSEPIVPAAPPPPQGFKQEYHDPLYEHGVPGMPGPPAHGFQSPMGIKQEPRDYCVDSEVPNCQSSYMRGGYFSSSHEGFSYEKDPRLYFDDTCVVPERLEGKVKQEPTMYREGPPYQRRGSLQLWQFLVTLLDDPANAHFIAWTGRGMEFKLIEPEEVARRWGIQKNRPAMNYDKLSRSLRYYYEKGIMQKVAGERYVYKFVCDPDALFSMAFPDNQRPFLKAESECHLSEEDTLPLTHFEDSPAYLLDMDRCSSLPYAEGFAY
# Method in brief: as §1
# ELF4 = ELF4 (Homo sapiens, UniProt Q99607 1-663)
# Sequence of ELF4 (Q99607 whole entry): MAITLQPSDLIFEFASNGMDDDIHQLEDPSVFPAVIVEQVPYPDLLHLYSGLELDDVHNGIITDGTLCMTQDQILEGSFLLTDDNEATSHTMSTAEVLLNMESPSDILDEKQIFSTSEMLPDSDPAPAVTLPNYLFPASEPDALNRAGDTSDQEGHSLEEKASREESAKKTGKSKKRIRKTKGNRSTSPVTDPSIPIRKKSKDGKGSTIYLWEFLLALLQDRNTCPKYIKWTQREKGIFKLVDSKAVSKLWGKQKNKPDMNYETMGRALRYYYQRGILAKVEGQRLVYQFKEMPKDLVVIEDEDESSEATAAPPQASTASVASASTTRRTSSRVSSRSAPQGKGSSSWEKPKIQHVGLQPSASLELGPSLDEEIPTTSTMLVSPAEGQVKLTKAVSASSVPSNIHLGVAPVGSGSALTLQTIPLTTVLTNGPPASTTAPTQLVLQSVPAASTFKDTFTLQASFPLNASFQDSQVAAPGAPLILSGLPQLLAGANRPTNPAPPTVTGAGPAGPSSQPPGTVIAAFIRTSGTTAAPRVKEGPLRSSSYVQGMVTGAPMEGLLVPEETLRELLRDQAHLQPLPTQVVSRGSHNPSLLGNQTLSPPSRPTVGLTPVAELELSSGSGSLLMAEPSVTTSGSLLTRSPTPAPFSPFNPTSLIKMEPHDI
# Method in brief: as §1
# ELK4 = biological target: T6, ELK4 (Homo sapiens, UniProt P28324-2 1-405)
# T6 sequence: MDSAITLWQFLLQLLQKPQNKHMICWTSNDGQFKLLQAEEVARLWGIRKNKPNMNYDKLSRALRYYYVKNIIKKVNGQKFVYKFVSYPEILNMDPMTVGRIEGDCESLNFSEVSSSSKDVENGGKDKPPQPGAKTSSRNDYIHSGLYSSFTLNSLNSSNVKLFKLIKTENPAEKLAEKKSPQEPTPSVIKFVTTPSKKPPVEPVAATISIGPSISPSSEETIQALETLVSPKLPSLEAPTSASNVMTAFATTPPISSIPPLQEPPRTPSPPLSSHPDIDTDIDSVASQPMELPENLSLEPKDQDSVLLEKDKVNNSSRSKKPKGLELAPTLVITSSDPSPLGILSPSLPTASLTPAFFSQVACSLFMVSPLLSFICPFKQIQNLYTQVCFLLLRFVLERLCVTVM
# Method in brief: as §1
# ETV2 = biological target: T7, ETV2 (Homo sapiens, UniProt O00321 1-342)
# T7 sequence: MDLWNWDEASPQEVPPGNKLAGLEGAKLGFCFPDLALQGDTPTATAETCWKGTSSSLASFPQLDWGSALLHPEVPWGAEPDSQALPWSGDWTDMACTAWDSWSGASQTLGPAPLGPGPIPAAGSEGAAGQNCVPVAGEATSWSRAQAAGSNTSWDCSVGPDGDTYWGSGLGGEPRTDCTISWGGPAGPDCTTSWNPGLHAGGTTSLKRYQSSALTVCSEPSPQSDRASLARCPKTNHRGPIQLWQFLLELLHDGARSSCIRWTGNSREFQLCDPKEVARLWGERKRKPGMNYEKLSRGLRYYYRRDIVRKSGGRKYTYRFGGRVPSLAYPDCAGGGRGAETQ
# Method in brief: as §1
# ETV1 = ETV1 (Homo sapiens, UniProt P50549 1-477)
# Sequence of ETV1 (P50549 whole entry): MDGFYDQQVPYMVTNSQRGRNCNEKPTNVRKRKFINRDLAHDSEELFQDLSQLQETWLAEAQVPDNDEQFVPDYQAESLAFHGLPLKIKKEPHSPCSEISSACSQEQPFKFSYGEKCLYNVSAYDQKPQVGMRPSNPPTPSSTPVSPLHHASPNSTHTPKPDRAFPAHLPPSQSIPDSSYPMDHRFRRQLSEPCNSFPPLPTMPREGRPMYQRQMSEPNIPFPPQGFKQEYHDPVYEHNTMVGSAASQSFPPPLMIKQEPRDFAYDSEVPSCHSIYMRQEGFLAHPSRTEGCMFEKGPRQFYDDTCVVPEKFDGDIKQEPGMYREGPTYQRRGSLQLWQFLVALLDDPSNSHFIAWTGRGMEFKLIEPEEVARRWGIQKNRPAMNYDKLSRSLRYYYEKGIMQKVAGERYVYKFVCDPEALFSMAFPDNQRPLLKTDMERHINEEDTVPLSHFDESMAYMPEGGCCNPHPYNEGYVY
# Method in brief: as §1
# ERF = biological target: T8, ERF (Homo sapiens, UniProt P50548 1-548)
# T8 sequence: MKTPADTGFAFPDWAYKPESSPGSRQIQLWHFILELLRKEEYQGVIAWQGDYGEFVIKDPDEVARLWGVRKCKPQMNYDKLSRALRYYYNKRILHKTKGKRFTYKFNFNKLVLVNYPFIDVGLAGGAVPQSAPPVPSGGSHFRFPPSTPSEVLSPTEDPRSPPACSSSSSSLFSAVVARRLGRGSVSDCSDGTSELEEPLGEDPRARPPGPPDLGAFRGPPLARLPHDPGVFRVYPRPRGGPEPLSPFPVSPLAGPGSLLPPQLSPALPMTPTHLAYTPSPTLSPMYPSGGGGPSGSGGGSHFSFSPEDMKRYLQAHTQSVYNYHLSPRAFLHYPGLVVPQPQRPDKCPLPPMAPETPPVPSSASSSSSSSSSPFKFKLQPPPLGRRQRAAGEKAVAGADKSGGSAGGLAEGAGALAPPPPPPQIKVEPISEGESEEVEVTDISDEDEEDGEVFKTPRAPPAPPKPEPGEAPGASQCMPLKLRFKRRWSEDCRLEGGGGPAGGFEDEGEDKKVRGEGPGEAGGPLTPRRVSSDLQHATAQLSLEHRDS
# Method in brief: as §1
# ETV3L = biological target: T9, ETV3L (Homo sapiens, UniProt Q6ZN32 1-361)
# T9 sequence: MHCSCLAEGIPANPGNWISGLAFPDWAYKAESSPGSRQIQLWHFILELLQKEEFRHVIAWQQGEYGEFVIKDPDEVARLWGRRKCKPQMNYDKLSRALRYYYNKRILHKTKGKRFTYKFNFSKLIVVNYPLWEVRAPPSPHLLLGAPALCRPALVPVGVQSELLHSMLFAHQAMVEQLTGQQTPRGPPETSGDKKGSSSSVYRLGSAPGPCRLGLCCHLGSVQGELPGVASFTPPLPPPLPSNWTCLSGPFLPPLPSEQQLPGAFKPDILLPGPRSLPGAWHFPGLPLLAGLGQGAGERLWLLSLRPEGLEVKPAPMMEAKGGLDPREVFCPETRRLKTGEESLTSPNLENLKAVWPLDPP
# Method in brief: as §1
# ETS2 = biological target: T10, ETS2 (Homo sapiens, UniProt P15036 1-469)
# T10 sequence: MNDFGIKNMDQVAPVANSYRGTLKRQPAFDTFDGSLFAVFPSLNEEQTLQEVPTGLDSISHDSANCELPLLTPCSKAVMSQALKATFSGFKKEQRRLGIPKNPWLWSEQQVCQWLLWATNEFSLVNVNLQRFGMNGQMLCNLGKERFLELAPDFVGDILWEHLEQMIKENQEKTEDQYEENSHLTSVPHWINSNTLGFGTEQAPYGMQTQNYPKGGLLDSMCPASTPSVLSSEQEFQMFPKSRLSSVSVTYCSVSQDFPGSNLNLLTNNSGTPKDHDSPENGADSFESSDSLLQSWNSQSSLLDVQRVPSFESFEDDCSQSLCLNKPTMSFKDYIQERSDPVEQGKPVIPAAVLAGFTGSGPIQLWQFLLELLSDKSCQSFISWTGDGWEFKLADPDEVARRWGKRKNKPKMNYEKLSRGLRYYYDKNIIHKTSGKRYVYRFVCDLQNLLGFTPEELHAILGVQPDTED
# Method in brief: as §1
# SPDEF = biological target: T11, SPDEF (Homo sapiens, UniProt O95238 1-335)
# T11 sequence: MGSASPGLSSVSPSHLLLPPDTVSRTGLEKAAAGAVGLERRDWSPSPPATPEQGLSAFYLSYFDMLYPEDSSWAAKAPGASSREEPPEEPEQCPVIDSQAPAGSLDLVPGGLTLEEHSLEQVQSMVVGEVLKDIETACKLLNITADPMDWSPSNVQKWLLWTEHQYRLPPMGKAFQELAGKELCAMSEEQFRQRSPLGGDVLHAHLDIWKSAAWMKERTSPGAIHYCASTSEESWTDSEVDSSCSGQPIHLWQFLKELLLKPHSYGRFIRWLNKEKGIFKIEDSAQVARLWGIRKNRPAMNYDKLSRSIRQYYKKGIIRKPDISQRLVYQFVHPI
# Method in brief: as §1
# ETV7 = biological target: T12, ETV7 (Homo sapiens, UniProt Q9Y603 1-341)
# T12 sequence: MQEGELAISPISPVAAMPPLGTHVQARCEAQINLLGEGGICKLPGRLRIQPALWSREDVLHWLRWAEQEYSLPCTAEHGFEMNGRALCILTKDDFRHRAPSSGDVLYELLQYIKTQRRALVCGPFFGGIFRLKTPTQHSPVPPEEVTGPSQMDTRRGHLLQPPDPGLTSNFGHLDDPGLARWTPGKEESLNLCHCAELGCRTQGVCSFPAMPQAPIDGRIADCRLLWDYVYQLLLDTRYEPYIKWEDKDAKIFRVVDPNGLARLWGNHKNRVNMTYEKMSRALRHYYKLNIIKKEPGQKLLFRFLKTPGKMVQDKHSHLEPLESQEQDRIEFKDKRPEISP
# Method in brief: as §1
# ETV3 = biological target: T13, ETV3 (Homo sapiens, UniProt P41162-2 1-143)
# T13 sequence: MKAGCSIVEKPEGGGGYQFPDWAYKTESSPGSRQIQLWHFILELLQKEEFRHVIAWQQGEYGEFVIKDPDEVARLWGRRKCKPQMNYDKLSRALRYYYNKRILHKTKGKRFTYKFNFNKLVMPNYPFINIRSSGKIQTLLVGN
# Method in brief: as §1
sequence,measurement,setting,value
TAGGGC,binding signal,ELK1,"1.07 fold enrichment (6-mer frequency, TF over GST control)"
same,binding signal,GABPA,"1.01 fold enrichment (6-mer frequency, TF over GST control)"
same,binding signal,ERG,"1.01 fold enrichment (6-mer frequency, TF over GST control)"
same,binding signal,EHF,"1.18 fold enrichment (6-mer frequency, TF over GST control)"
same,binding signal,FEV,"1.06 fold enrichment (6-mer frequency, TF over GST control)"
same,binding signal,ETV5,"1.03 fold enrichment (6-mer frequency, TF over GST control)"
same,binding signal,ELF4,"1.03 fold enrichment (6-mer frequency, TF over GST control)"
same,binding signal,ELK4,"1.02 fold enrichment (6-mer frequency, TF over GST control)"
same,binding signal,ETV2,"1.12 fold enrichment (6-mer frequency, TF over GST control)"
same,binding signal,ETV1,"1.06 fold enrichment (6-mer frequency, TF over GST control)"
same,binding signal,ERF,"1.09 fold enrichment (6-mer frequency, TF over GST control)"
same,binding signal,ETV3L,"1.04 fold enrichment (6-mer frequency, TF over GST control)"
same,binding signal,ETS2,"1.06 fold enrichment (6-mer frequency, TF over GST control)"
same,binding signal,SPDEF,"1.01 fold enrichment (6-mer frequency, TF over GST control)"
same,binding signal,ETV7,"1.07 fold enrichment (6-mer frequency, TF over GST control)"
same,binding signal,ETV3,"1.03 fold enrichment (6-mer frequency, TF over GST control)"
